Data from PubChem BioAssay (NCI).
Compounds without any hit were thinned out: in the full panel of roughly 79,000, 15% have a hit. Rule as the data show it: active = growth inhibition above about 70%; inactive = the rest.

Columns and labels:
[1] = NCI Yeast Anticancer Drug Screen. Data for the rad50 strain (AID 155);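 also: 0% = growth of vehicle-only cultures of the same strain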; details: S. cerevisiae rad50 strain growth inhibition; at 50.0 µM; stronger effect = higher value
In short: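 Genetically altered yeast (DNA repair pathway); compound treatment; growth inhibition vs vehicle ctrl.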

[2] = NCI Yeast Anticancer Drug Screen. Data for the mec2-1 strain (AID 157); details: S. cerevisiae mec2-1 strain, at 50.0 µM, stronger effect = higher value
In short: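 Mutant yeast (mec2-1) grown with compound; growth inhibition relative to vehicle control reported.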

[3] = NCI Yeast Anticancer Drug Screen. Data for the sgs1 mgt1 strain (AID 161);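 also: 0% = growth of cultures given vehicle only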; details: S. cerevisiae sgs1 mgt1 strain, at 50.0 µM, stronger effect = higher value
In short: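 Yeast cells carrying a defined DNA-repair defect were exposed to test compounds. Growth inhibition was measured relative to vehicle-treated controls.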

[4] = NCI Yeast Anticancer Drug Screen. Data for the cln2 rad14 strain (AID 165);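 also: 0% = growth equal to vehicle treated cultures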; details: S. cerevisiae cln2 rad14 strain, at 50.0 µM, stronger effect = higher value
In short: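 Readout is yeast growth inhibition versus vehicle-treated controls, using a strain with cln2 and rad14 alterations exposed to compound.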

[5] = NCI Yeast Anticancer Drug Screen. Data for the bub3 strain (AID 167); details: S. cerevisiae bub3 mutant strain, at 50.0 µM, stronger effect = higher value
In short: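 Yeast carrying a defined mutation is treated with each compound, and growth is compared with that of vehicle-exposed cells to give inhibition.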

[6] = NCI Yeast Anticancer Drug Screen. Data for the mlh1 rad18 strain (AID 175); details: S. cerevisiae mlh1 rad18 strain growth inhibition; at 50.0 µM; stronger effect = higher value
In short: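 Genetically defined yeast (DNA repair-deficient) exposed to compounds; growth inhibition determined relative to vehicle.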

Measured: growth inhibition

O=C(NCCCl)NCC1CCCO1 (stereo not drawn)
inactive: [1] -9.35% | [2] -1.25% | [3] -13.8% | [4] -48.9% | [5] -4.75% | [6] 0.15%

CC(C)CC(NS(=O)(=O)Cc1ccccc1)C(=O)NN (stereo not drawn)
inactive: [1] -26.9% | [2] -13.6% | [3] -3.85% | [4] 11.2% | [5] 7.5% | [6] -22.1%

COc1ccc(Br)cc1/C=N\NC(=O)c1ccccc1N(C)C
inactive: [1] -24.2% | [2] -11.6% | [3] -10.8% | [4] 6.6% | [5] -3.05% | [6] -4.25%

c1ccc(N=C2SC(=NNc3ccccc3)SC2=Nc2ccccc2)cc1
inactive: [1] -21.8% | [2] 6.25% | [3] -21.9% | [4] -29.5% | [5] -8.25% | [6] -4.1%

Oc1cc2oc3cc(O)c(O)cc3c2cc1O
inactive: [1] 7% | [2] 10.4% | [3] 9.85% | [4] 35.4% | [5] 6.1% | [6] 23.9%

Cc1cc(C)nc(NS(=O)(=O)c2ccc(NC(=O)c3cccc4c(Nc5ccc(S(=O)(=O)N=C(N)N)cc5)c5ccccc5nc34)cc2)n1
inactive: [1] 0.75% | [2] 14.7% | [3] -10.5% | [4] 37.5% | [5] 26.1% | [6] 15.9%

CC(O)(/C=C/c1ccccc1)P(=O)(O)c1ccccc1 (stereo not drawn)
inactive: [1] -40% | [2] -13.2% | [3] -29.1% | [4] -13% | [5] -13.3% | [6] 9.4%

COc1ccc(/C=N/SC(c2ccccc2)(c2ccccc2)c2ccccc2)cc1
inactive: [1] 28.6% | [2] 6% | [3] 13.2% | [4] 13.4% | [5] 0.2% | [6] -4.4%

CC1(SCC(N)C(=O)O)CC(=O)NC1=O (stereo not drawn)
inactive: [1] -40.5% | [2] -33.1% | [3] -64.5% | [4] -36.8% | [5] -39.2% | [6] -40.1%

NC1=NC(=O)N(C2CC(O)C(COP(=O)(O)O)O2)C(I)C1 (stereo not drawn)
inactive: [1] 31.9% | [2] 0% | [3] 12.9% | [4] -28.6% | [5] -0.6% | [6] 13.2%

NC(=O)c1ccc[n+](CC(=O)Nc2ccccc2)c1
inactive: [1] -5.6% | [2] 0.65% | [3] 6.45% | [4] -30.6% | [5] 1.95% | [6] 3.8%

O=C(O)CCC(=O)c1ccc(O)cc1
inactive: [1] -0.2% | [2] -27% | [3] -7.1% | [4] -14.7% | [5] -14% | [6] 13.6%

CO[C@H]1C=CO[C@@]2(C)Oc3c(C)c(O)c4c(O)c(c(CN5CCN(C)CC5)c(O)c4c3C2=O)NC(=O)/C(C)=C\C=C[C@H](C)[C@H](O)C(C)[C@@H](O)C(C)[C@H](OC(C)=O)[C@@H]1C (stereo partly drawn)
inactive: [1] -14.5% | [2] -4.85% | [3] -21.1% | [4] 54% | [5] -36.2% | [6] -34.4%

CSc1c(C#N)c2c(Cl)ncnc2n1C(C)=O
inactive: [1] 1.7% | [2] 14.3% | [3] 9.95% | [4] -71.5% | [5] -7.5% | [6] 5.35%

CCOc1nc(N)nc(C)c1N=Nc1ccc(C)cc1
inactive: [1] 1.75% | [2] -8.45% | [3] -4.5% | [4] -34.4% | [5] -5.05% | [6] 2.45%

CC(C)NCC(=O)CCCBr
inactive: [1] -5.15% | [2] 0.85% | [3] -3.8% | [4] -23.1% | [5] 5.45% | [6] 10.8%

CNc1ccccc1C(=O)N/N=C\c1ccc(Cl)cc1Cl
inactive: [1] -7.75% | [2] -4.9% | [3] -1.3% | [4] -2.85% | [5] -10.1% | [6] -5.15%

COC(=O)CNC(=O)C1CSC(C)(C)N1C=O (stereo not drawn)
inactive: [1] -5.25% | [2] -9.85% | [3] 10.2% | [4] 2.4% | [5] 47.9% | [6] -6.2%

N#CC(CC(=O)c1ccccc1)c1ccccc1 (stereo not drawn)
inactive: [1] -10.3% | [2] 4.95% | [3] -18.9% | [4] -28.9% | [5] -14.3% | [6] -7.05%

COc1cc(C(C)O)c[n+](Cc2ccccc2)c1 (stereo not drawn)
inactive: [1] -31.6% | [2] -7.3% | [3] -16.1% | [4] 3.6% | [5] -18.9% | [6] -18.9%

S=c1[nH]nc(SCc2ccc(Cl)cc2Cl)c2[nH]cnc12
inactive: [1] -2.15% | [2] 1.4% | [3] 11.4% | [4] -32.4% | [5] -0.5% | [6] -6%

N#Cc1c(-c2ccccc2)c(C#N)c(=O)n(N)c1N
inactive: [1] -6.7% | [2] -0.8% | [3] 7.35% | [4] 2.5% | [5] 23.1% | [6] 16.9%

CNC(=O)OCc1c(COC(=O)NC)c2n(c1C)CCS2(=O)=O
inactive: [1] -1.25% | [2] -18.3% | [3] -8.15% | [4] -9.95% | [5] 0.35% | [6] 15.2%

S=C(NCCCN1Cc2ccccc2C1)Nc1ccccc1
inactive: [1] 15.4% | [2] -4.1% | [3] 3.15% | [4] -16.1% | [5] 4.85% | [6] -10.6%

Fc1ccccc1-c1nnc(-c2ccc3ccccc3c2)o1
inactive: [1] 33.1% | [2] 14.8% | [3] 32.4% | [4] 23.9% | [5] 40.5% | [6] 14.7%

CN(C)CCNC(=O)c1cccc2ccc(-c3ccncc3)nc12
inactive: [1] 6.15% | [2] 11% | [3] -20.7% | [4] -3.3% | [5] -19.9% | [6] -27.8%

CN(CCO)CC(O)Cn1cnc2ncnc(N)c21 (stereo not drawn)
inactive: [1] 21.2% | [2] 12% | [3] 28.7% | [4] 13.4% | [5] 7% | [6] 33.5%

COc1ccc(C(SCC(N)C(=O)O)(c2ccccc2)c2ccccc2)cc1 (stereo not drawn)
inactive: [1] 32.8% | [2] -11.7% | [3] 37% | [4] -42.4% | [5] 10.8% | [6] 54.6%

Nc1ccc([N+](=O)[O-])c(Cl)c1
inactive: [1] 5.35% | [2] -8.3% | [3] -11% | [4] -18.1% | [5] -13.1% | [6] 13.3%

COc1ccc(-c2c(C(C)=O)c(-c3ccccc3)n(C3OC(CO)C(O)C(O)C3O)c(=S)c2C#N)cc1 (stereo not drawn)
inactive: [1] -17.7% | [2] -3.7% | [3] 6.6% | [4] 3.95% | [5] 1.3% | [6] 6.2%

Cc1ncn(-c2ccccc2)c(=O)c1N=Cc1ccccc1
inactive: [1] -13.7% | [2] -17.1% | [3] -32.2% | [4] -8.85% | [5] -19.7% | [6] -10.3%

CC(C)C(CC(=O)O)C(=O)O (stereo not drawn)
inactive: [1] 3.8% | [2] -1.35% | [3] 10.2% | [4] -8% | [5] 3.95% | [6] 4.65%

CN=C1C=C(/N=C2/C=C(N/C(=C\C#N)C(C)(C)O)OC2(C)C)OC1(C)C
inactive: [1] -10.6% | [2] -5.3% | [3] 13.6% | [4] 7.1% | [5] 23.9% | [6] 28.6%

C1=C(c2ccccc2)c2ccccc2/C1=N/Nc1ccccc1
inactive: [1] 6.4% | [2] 6.15% | [3] 8.1% | [4] 2.3% | [5] 0.6% | [6] 5%

Cc1noc2cccc(O)c12
inactive: [1] 0.95% | [2] 12.6% | [3] 15.8% | [4] 10.9% | [5] 1.25% | [6] 34.6%

Cn1ccc(=S)c2ccccc21
inactive: [1] 18.2% | [2] 1.25% | [3] 9.6% | [4] -56.1% | [5] -2.15% | [6] 19.5%

CC(COc1ccccc1)OC(=O)CCl (stereo not drawn)
inactive: [1] 0.75% | [2] 5.6% | [3] -6.65% | [4] -16.9% | [5] -16.5% | [6] 27.6%

COc1ccc2c3c([nH]c2c1)C1CC2C(CC(O)C(OC)C2C(=O)O)CN1CC3 (stereo not drawn)
inactive: [1] -6.35% | [2] -23.7% | [3] -1.75% | [4] 15.2% | [5] 0.15% | [6] -4.9%
